The full data set covers some 8,800 targets. This sample favours those with a hit. About 0.5% of all pairs of compound and target were hits.
Columns and labels:
Test in all cases: log2 fold change, soluble protein after heating vs DMSO (PISA); higher = thermal stabilisation; K562 lysate, 10 uM; active = over 0.2 and 3.5 SD of the protein, either way, in both replicates (recomputed)
ibrutinib = compound: C=CC(=O)N1CCC[C@@H](n2nc(-c3ccc(Oc4ccccc4)cc3)c3c(N)ncnc32)C1 [ibrutinib]
Procedure, shortened: (§1)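 Quantification was by TMTpro 16plex LC-MS/MS with equalised channel sums, applied to the supernatant after 21,000xg for 90 min. Samples were crude K562 extract at 1 mg/mL protein in PBS pH 7.4 with 1 mM MgCl2, treated with 10 μM compound for 30 min, heated for 3 min across 48°C-58°C, pooled and brought to 0.5% NP-40 at 4°C. Values are log-two fold changes in thermal stability relative to solvent controls, from duplicates.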

[1] = compound: CC(=O)c1cnc2ccc(-c3cc(Cl)c(O)c(Cl)c3)nc2c1N[C@H]1CC[C@H](CN(C)C)CC1
Procedure, shortened: as §1

ralimetinib = compound: CC(C)(C)Cn1c(N)nc2ccc(-c3[nH]c(C(C)(C)C)nc3-c3ccc(F)cc3)nc21 [ralimetinib]
Procedure, shortened: as §1

[2] = compound: CC(C)(O)CC(=O)NCCn1ccc2ncnc(Nc3ccc(Oc4cccc(C(F)(F)F)c4)c(Cl)c3)c21
Procedure, shortened: as §1

[3] = compound: CC(C)C1=C2N=C(C=C(N2N=C1)NCC3=CC=CC=C3)NCCCCCCN
Procedure, shortened: as §1

[4] = compound: CC1=C(C(CC(=O)N1)C2=CC=C(C=C2)C(F)(F)F)C(=O)NC3=C(C=C4C(=C3)C=NN4)F
Procedure, shortened: as §1

[5] = compound: CC1=C(C2=C(C=C1)C(=O)C3=CC=CC=C3N2CCCN)C
Procedure, shortened: as §1

[6] = compound: CC1=C(C=C(C=C1)NC(=O)C2=CC(=CC=C2)C(C)(C)C#N)NC3=CC4=C(C=C3)N=CN(C4=O)C
Procedure, shortened: as §1

[7] = compound: CC1=C(C=C(C=C1)NC(=O)C2=CC(=CC=C2)N(C)C)NC(=O)C3=CC=C(C=C3)O
Procedure, shortened: as §1

[8] = compound: CC1=CC=C(C=C1)SC2=C3C=C(SC3=CN=C2)C(=O)N
Procedure, shortened: as §1

vemurafenib = compound: CCCS(=O)(=O)Nc1ccc(F)c(C(=O)c2c[nH]c3ncc(-c4ccc(Cl)cc4)cc23)c1F [vemurafenib]
Procedure, shortened: as §1

[9] = compound: CCCS(=O)(=O)Nc1ccc(F)c(C(=O)c2c[nH]c3ncc(Cl)cc23)c1F
Procedure, shortened: as §1

barasertib = compound: CCN(CCCOc1ccc2c(Nc3cc(CC(=O)Nc4cccc(F)c4)[nH]n3)ncnc2c1)CCOP(=O)(O)O [barasertib]
Procedure, shortened: as §1

[10] = compound: CC[C@@H]1C(=O)N(C)c2cnc(Nc3ccc(C(=O)NC4CCN(C)CC4)cc3OC)nc2N1C1CCCC1
Procedure, shortened: as §1

volasertib = compound: CC[C@@H]1C(=O)N(C)c2cnc(Nc3ccc(C(=O)N[C@H]4CC[C@H](N5CCN(CC6CC6)CC5)CC4)cc3OC)nc2N1C(C)C [volasertib]
Procedure, shortened: as §1

[11] = compound: CCn1c(C(=O)N(C2CC2)C2CC2)cc2c3c(ncn3C)c(Nc3cc(C)n(C)n3)nc21
Procedure, shortened: as §1

[12] = compound: CCn1cc(-c2ccnc3[nH]c(-c4cccc(CN(C)C)c4)cc23)c(-c2ccc(NC(=O)N(C)C)cc2)n1
Procedure, shortened: as §1

[13] = compound: CN1CCC(CNc2ccc3ncc(-c4cccc(OC(F)(F)F)c4)n3n2)CC1
Procedure, shortened: as §1

saracatinib = compound: CN1CCN(CCOc2cc(OC3CCOCC3)c3c(Nc4c(Cl)ccc5c4OCO5)ncnc3c2)CC1 [saracatinib]
Procedure, shortened: as §1

sotrastaurin = compound: CN1CCN(c2nc(C3=C(c4c[nH]c5ccccc45)C(=O)NC3=O)c3ccccc3n2)CC1 [sotrastaurin]
Procedure, shortened: as §1

Measured: log2 fold change

ASB6 (UniProt Q9NWX5)
UniProt Q9NWX5, sequence (Q9NWX5 whole entry, looked up): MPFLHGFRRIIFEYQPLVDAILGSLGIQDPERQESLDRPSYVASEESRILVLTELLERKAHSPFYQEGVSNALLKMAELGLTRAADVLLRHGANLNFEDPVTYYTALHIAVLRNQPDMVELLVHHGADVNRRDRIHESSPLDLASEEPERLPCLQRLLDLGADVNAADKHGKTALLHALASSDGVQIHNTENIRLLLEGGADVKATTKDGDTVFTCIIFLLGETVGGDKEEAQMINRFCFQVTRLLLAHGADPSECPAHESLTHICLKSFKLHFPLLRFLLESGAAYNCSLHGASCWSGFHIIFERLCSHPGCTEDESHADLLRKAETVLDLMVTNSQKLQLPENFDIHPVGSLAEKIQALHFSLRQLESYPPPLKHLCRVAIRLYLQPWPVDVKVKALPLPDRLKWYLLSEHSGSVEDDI
inactive: ibrutinib -0.04 | [1] -0.087 | ralimetinib 0.027 | [2] -0.013 | [3] 0.001 | [4] -0.13 | [5] -0.007 | [6] 0.055 | [7] -0.052 | [8] 0.01 | vemurafenib -0.249 | [9] -0.039 | barasertib 0.109 | volasertib -0.026 | [11] -0.002 | [12] 0.182 | [13] 0.075 | saracatinib -0.05 | sotrastaurin -0.01
active: [10] 0.651

ALDH1B1 (UniProt P30837)
inactive: ibrutinib 0.008 | [1] 0.086 | ralimetinib 0.019 | [2] 0.02 | [3] 0.056 | [4] -0.024 | [5] -0.005 | [6] -0.018 | [7] -0.014 | [8] -0.018 | vemurafenib 0.008 | [9] 0.017 | barasertib -0.022 | [10] 0.029 | volasertib -0.013 | [11] -0.062 | [12] -0.015 | [13] 0.108 | saracatinib 0.011 | sotrastaurin 0.022

ANLN (UniProt Q9NQW6)
inactive: ibrutinib 0.025 | [1] -0.027 | ralimetinib 0.02 | [2] -0.001 | [3] -0.014 | [4] 0.02 | [5] -0.01 | [6] 0.026 | [7] 0.029 | [8] -0.04 | vemurafenib -0.012 | [9] 0.019 | barasertib 0.003 | [10] 0.01 | volasertib -0.014 | [11] -0.035 | [12] -0.067 | [13] -0.014 | saracatinib 0.002 | sotrastaurin 0.009

ANXA11 (UniProt P50995)
UniProt P50995, sequence (P50995 whole entry, looked up): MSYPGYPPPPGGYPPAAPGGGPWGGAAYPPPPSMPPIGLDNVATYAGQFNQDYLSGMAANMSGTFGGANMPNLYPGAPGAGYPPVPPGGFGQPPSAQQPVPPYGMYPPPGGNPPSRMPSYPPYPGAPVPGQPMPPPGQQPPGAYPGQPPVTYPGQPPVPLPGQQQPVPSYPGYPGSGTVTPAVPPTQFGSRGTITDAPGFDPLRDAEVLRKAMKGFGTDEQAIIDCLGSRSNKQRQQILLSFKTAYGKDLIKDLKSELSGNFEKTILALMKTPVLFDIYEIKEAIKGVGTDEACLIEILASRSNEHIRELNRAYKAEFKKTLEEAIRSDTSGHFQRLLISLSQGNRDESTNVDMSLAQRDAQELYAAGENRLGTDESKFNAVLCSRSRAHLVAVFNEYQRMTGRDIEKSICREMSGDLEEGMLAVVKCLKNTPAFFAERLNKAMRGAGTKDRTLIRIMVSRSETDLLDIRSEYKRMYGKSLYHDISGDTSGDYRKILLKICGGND
inactive: ibrutinib -0.005 | [1] -0.027 | ralimetinib -0.002 | [2] 0.057 | [3] 0.034 | [4] -0.031 | [5] 0.023 | [6] -0.041 | [7] 0.01 | [8] 0 | vemurafenib 0.02 | [9] -0.013 | barasertib 0.002 | [10] 0.024 | volasertib -0.031 | [11] 0.044 | [12] -0.049 | [13] -0.01 | saracatinib -0.009 | sotrastaurin -0.017

AIP (UniProt O00170)
UniProt O00170, sequence (O00170 whole entry, looked up): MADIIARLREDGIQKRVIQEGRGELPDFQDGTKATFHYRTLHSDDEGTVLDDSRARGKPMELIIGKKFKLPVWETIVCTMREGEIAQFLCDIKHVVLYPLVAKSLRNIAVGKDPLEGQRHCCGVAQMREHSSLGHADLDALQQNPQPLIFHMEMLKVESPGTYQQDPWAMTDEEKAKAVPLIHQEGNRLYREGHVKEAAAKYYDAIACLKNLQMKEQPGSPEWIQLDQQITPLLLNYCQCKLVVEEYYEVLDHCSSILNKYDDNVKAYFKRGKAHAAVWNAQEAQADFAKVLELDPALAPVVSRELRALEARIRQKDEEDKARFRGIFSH
inactive: ibrutinib 0.019 | [1] -0.004 | ralimetinib -0.022 | [2] -0.003 | [3] -0.012 | [4] -0.011 | [5] -0.017 | [6] 0.011 | [7] 0 | [8] -0.023 | vemurafenib -0.002 | [9] 0.015 | barasertib -0.004 | [10] 0.017 | volasertib -0.004 | [11] -0.022 | [13] -0.019 | saracatinib -0.015 | sotrastaurin 0.007
active: [12] 0.514

ARHGEF1 (UniProt M0QZR4)
inactive: ibrutinib -0.009 | [1] -0.001 | ralimetinib 0.009 | [2] -0.008 | [3] 0.019 | [4] -0.015 | [5] 0.007 | [6] 0.002 | [7] 0.015 | [8] 0.005 | vemurafenib 0.014 | [9] 0.004 | barasertib 0.023 | [10] -0.025 | volasertib -0.041 | [11] 0.014 | [12] -0.08 | [13] 0.013 | saracatinib 0.009 | sotrastaurin 0.018

ARMC6 (UniProt Q6NXE6)
UniProt Q6NXE6, sequence (Q6NXE6 whole entry, looked up): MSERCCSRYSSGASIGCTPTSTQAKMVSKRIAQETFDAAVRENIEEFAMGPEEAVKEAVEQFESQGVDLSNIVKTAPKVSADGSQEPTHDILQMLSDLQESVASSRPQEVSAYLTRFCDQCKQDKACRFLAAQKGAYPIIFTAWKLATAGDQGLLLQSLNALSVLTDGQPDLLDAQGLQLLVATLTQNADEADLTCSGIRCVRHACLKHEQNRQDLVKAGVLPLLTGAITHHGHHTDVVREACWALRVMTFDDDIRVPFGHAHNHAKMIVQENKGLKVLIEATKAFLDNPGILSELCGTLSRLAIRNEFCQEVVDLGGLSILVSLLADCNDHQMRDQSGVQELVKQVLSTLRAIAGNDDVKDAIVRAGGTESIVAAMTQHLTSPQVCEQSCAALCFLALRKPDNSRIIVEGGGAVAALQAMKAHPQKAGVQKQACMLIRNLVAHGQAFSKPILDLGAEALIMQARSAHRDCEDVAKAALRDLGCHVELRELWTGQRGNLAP
inactive: ibrutinib 0.023 | [1] 0.005 | ralimetinib 0.007 | [2] -0.005 | [3] 0.002 | [4] -0.013 | [5] 0.001 | [6] -0.011 | [7] 0.016 | [8] 0 | vemurafenib -0.053 | [9] 0.02 | barasertib 0.071 | [10] -0.136 | volasertib -0.056 | [11] 0.019 | [12] 0.002 | [13] -0.035 | saracatinib 0.013 | sotrastaurin 0.019

AP1G2 (UniProt O75843)
UniProt O75843, sequence (O75843 whole entry, looked up): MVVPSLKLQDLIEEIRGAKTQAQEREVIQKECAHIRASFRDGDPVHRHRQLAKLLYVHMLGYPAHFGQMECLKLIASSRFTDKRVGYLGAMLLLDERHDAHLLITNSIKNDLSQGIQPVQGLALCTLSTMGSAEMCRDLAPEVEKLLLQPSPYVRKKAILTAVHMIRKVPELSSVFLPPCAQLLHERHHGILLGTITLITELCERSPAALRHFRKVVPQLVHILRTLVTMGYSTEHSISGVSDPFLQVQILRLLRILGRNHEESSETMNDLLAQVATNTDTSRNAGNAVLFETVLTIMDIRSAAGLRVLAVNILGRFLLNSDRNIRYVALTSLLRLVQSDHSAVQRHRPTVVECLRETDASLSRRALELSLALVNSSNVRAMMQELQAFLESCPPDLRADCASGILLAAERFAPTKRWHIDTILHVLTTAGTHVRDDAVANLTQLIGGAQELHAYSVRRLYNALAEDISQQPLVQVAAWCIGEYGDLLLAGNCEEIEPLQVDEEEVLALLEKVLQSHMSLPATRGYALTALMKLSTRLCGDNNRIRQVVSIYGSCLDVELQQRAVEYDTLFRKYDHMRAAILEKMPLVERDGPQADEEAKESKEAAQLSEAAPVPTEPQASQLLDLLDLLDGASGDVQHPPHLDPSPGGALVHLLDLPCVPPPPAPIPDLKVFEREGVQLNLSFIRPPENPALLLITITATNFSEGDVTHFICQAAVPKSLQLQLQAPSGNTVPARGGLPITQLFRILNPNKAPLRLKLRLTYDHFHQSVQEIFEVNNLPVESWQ
inactive: ibrutinib 0.012 | [1] -0.087 | ralimetinib 0.069 | [2] 0.013 | [3] -0.121 | [4] -0.109 | [5] -0.156 | [6] -0.011 | [7] 0.023 | [8] -0.027 | vemurafenib -0.057 | [9] 0.044 | barasertib 0.011 | [10] -0.014 | volasertib -0.053 | [11] -0.003 | [12] -0.007 | [13] 0.032 | saracatinib -0.032 | sotrastaurin 0.022

AKAP8 (UniProt O43823)
UniProt O43823, sequence (O43823 whole entry, looked up): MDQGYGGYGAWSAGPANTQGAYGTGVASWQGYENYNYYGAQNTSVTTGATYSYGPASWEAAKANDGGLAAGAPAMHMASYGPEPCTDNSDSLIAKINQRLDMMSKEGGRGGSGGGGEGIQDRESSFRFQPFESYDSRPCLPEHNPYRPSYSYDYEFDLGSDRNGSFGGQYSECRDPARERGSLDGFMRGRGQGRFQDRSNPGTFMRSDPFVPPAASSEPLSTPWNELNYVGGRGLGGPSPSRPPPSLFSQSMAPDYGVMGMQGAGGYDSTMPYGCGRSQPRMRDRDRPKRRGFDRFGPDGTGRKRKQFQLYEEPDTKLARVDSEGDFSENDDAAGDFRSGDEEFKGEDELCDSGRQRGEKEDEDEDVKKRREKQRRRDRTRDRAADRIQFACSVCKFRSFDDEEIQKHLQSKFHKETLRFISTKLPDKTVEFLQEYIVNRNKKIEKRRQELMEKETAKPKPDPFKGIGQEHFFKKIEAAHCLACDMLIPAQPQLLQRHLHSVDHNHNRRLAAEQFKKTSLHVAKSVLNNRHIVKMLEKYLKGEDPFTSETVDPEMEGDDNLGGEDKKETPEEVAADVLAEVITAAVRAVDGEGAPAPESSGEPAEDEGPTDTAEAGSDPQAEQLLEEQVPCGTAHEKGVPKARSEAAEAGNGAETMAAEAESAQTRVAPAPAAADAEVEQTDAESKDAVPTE
inactive: ibrutinib 0 | [1] -0.019 | ralimetinib -0.039 | [2] -0.084 | [3] -0.009 | [4] 0.076 | [5] -0.056 | [6] -0.158 | [7] 0.016 | [8] -0.03 | vemurafenib 0.006 | [9] 0.044 | barasertib 0.056 | [10] -0.009 | volasertib -0.03 | [11] -0.013 | [12] -0.056 | [13] 0.044 | saracatinib 0.075 | sotrastaurin 0.008

AARS2 (UniProt Q5JTZ9)
UniProt Q5JTZ9, sequence (Q5JTZ9 whole entry, looked up): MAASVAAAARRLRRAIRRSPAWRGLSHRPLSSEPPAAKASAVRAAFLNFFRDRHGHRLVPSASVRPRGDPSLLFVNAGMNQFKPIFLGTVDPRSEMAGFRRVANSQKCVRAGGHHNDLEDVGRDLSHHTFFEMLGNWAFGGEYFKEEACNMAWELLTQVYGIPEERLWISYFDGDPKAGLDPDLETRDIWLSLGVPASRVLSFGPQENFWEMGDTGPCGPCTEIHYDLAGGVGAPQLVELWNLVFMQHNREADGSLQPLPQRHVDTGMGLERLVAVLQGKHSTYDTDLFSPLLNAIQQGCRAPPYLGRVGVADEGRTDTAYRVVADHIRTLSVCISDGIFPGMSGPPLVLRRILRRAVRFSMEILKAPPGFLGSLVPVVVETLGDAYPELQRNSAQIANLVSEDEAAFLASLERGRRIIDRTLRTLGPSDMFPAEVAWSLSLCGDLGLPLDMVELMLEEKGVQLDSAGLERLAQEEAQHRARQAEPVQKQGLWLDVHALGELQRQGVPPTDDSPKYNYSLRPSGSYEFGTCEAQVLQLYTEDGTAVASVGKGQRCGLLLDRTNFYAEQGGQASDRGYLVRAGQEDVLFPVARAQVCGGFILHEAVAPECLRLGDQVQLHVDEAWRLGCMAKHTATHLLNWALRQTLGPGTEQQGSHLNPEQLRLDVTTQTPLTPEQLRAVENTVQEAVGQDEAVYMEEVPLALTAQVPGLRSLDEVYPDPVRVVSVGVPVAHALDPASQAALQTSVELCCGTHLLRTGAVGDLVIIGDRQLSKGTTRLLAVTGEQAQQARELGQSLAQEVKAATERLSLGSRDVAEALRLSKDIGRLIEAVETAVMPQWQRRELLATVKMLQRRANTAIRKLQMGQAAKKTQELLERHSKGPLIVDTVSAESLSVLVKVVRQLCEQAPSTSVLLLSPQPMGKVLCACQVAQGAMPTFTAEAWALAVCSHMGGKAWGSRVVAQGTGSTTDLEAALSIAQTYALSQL
inactive: ibrutinib 0 | [1] -0.052 | ralimetinib 0.025 | [2] -0.018 | [3] 0.029 | [4] 0.009 | [5] 0.02 | [6] -0.006 | [7] 0.035 | [8] -0.03 | vemurafenib 0.041 | [9] -0.052 | barasertib 0.029 | [10] -0.055 | volasertib -0.037 | [11] 0.027 | [12] 0.027 | [13] -0.053 | saracatinib 0.003 | sotrastaurin 0.031

ACSL4 (UniProt O60488)
inactive: ibrutinib 0.035 | [1] -0.012 | ralimetinib 0.051 | [2] -0.022 | [3] -0.015 | [4] 0.027 | [5] -0.079 | [6] -0.044 | [7] 0.052 | [8] 0.021 | vemurafenib 0.061 | [9] -0.007 | barasertib -0.006 | [10] -0.029 | volasertib -0.001 | [11] 0.036 | [12] 0.008 | [13] -0.02 | saracatinib 0.047 | sotrastaurin 0.043

ACIN1 isoform 5 (UniProt Q9UKV3)
inactive: ibrutinib -0.004 | [1] -0.015 | ralimetinib -0.011 | [2] -0.028 | [3] -0.021 | [4] -0.024 | [5] -0.001 | [6] -0.042 | [7] 0.003 | [8] -0.016 | vemurafenib 0.014 | [9] 0.024 | barasertib 0.009 | [10] -0.016 | volasertib 0 | [11] -0.018 | [12] 0.067 | [13] -0.01 | saracatinib 0.006 | sotrastaurin 0.014

AKAP8L (UniProt Q9ULX6)
UniProt Q9ULX6, sequence (Q9ULX6 whole entry, looked up): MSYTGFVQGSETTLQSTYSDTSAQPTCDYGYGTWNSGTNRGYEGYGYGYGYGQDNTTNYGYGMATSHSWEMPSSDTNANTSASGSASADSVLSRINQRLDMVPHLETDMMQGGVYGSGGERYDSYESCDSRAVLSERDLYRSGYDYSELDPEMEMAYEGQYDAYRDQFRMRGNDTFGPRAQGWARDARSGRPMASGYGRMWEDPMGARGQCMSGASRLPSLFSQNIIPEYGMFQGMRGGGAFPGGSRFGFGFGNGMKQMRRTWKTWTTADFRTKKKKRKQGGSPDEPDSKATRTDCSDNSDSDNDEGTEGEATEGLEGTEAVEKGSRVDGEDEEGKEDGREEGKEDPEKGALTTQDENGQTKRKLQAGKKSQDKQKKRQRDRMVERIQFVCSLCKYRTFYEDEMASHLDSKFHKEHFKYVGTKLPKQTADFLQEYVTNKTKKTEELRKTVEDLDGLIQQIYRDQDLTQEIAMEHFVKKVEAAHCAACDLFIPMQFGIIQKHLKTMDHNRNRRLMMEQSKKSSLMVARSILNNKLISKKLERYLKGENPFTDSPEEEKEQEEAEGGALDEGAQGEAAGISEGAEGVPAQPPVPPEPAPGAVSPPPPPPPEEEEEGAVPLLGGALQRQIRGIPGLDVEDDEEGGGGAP
active: [6] -0.271
inactive: ibrutinib 0 | [1] -0.046 | ralimetinib 0.002 | [2] -0.019 | [3] 0.009 | [4] -0.02 | [5] 0.003 | [7] 0.046 | [8] 0.032 | vemurafenib -0.003 | [9] 0.033 | barasertib -0.066 | [10] -0.036 | volasertib -0.042 | [11] 0.019 | [12] -0.042 | [13] -0.01 | saracatinib 0.002 | sotrastaurin 0.013

ARL15 (UniProt Q9NXU5)
inactive: ibrutinib -0.015 | [1] 0.048 | ralimetinib -0.012 | [2] -0.05 | [3] 0.015 | [4] 0.005 | [5] 0.005 | [6] 0.001 | [7] 0.033 | [8] -0.005 | vemurafenib -0.057 | [9] -0.019 | barasertib 0.002 | [10] -0.082 | volasertib -0.009 | [11] 0.035 | [13] -0.119 | saracatinib -0.01 | sotrastaurin 0.049
active: [12] 0.765

ALG13 (UniProt Q9NP73)
inactive: ibrutinib 0.118 | [1] 0.037 | ralimetinib 0.008 | [2] 0.026 | [3] 0.022 | [4] 0.065 | [5] -0.025 | [6] 0.063 | [7] 0.012 | [8] -0.001 | vemurafenib 0.014 | [9] 0.015 | barasertib 0.054 | [10] 0.041 | volasertib -0.041 | [11] -0.016 | [12] -0.14 | [13] 0.086 | saracatinib 0.023 | sotrastaurin 0.017

AKR1B1 (UniProt P15121)
inactive: ibrutinib 0.023 | [1] -0.015 | ralimetinib 0.031 | [2] -0.029 | [3] -0.033 | [4] -0.013 | [5] 0.091 | [6] -0.038 | [7] 0.028 | [8] 0.004 | vemurafenib 0.006 | [9] 0.024 | barasertib 0.02 | [10] 0.072 | volasertib -0.015 | [11] 0.008 | [12] -0.054 | [13] 0.116 | saracatinib 0.065 | sotrastaurin -0.012

From the supplement of paper PMC10849652
